Where “and” joins values, the source holds several entries; their conditions need not be identical. Equal values may be shown once. Compounds without any hit were thinned out: in the full panel of roughly 79,000, 15% have a hit. Values without a mark were called inactive. Calls of active or inactive are those of the source. Rule as the data show it: active = growth inhibition above about 70%; inactive = the rest.
Assays:
[1] = NCI Yeast Anticancer Drug Screen. Data for the rad50 strain (AID 155);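 also: 0% = growth of vehicle-only cultures of the same strain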; conditions: S. cerevisiae rad50 strain growth inhibition; at 50.0 µM; active compounds read high
How it was run: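 DNA repair mutant yeast, compound exposure, growth read-out; inhibition is taken relative to vehicle.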

[2] = NCI Yeast Anticancer Drug Screen. Data for the mec2-1 strain (AID 157); conditions: S. cerevisiae mec2-1 strain, at 50.0 µM, active compounds read high
How it was run: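 mec2-1 yeast strain, carrying an alteration in DNA damage repair or cell cycle control, was exposed to compounds; growth inhibition was measured relative to vehicle-treated controls.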

[3] = NCI Yeast Anticancer Drug Screen. Data for the sgs1 mgt1 strain (AID 161);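 also: 0% = growth of cultures given vehicle only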; conditions: S. cerevisiae sgs1 mgt1 strain, at 50.0 µM, active compounds read high
How it was run: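 This yeast growth screen uses a strain with defined DNA-repair lesions; compound-treated growth is compared with vehicle-treated growth.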

[4] = NCI Yeast Anticancer Drug Screen. Data for the cln2 rad14 strain (AID 165);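 also: 0% = growth equal to vehicle treated cultures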; conditions: S. cerevisiae cln2 rad14 strain, at 50.0 µM, active compounds read high
How it was run: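 Yeast carrying cln2 and rad14 alterations (cell cycle control and DNA damage repair) were exposed to compounds. Growth inhibition was measured against vehicle-treated controls.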

[5] = NCI Yeast Anticancer Drug Screen. Data for the bub3 strain (AID 167); conditions: S. cerevisiae bub3 mutant strain, at 50.0 µM, active compounds read high
How it was run: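 In this screen, a yeast mutant lacking normal mitotic checkpoint function is challenged with compound. Relative growth versus vehicle gives the inhibition value.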

[6] = NCI Yeast Anticancer Drug Screen. Data for the mlh1 rad18 strain (AID 175); conditions: S. cerevisiae mlh1 rad18 strain growth inhibition; at 50.0 µM; active compounds read high
How it was run: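 Growth inhibition of the yeast strain was measured after compound exposure and expressed relative to vehicle-treated controls. The strain carries defined defects in DNA damage repair.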

Row | SMILES | growth inhibition [1] | growth inhibition [2] | growth inhibition [3] | growth inhibition [4] | growth inhibition [5] | growth inhibition [6]
1 | [C-]#[O+].[C-]#[O+].[C-]#[O+].[Mo].c1ccc([PH+](CC[As](c2ccccc2)c2ccccc2)CC[As](c2ccccc2)c2ccccc2)cc1 | 11.4% | 9.45% | 21.1% | 19.2% | 6.7% | 28.9%
2 | Cc1ccc(SP(=S)(Sc2ccc(C)cc2)Sc2ccc(C)cc2)cc1 | 11.7% | -65.8% | -4.15% | -29.9% | -12.2% | 10%
3 | NC(=O)CCCc1ccc([As]=O)cc1 (centres undefined) | -8.7% | -11.9% | -8.85% | -27.1% | -0.25% | 9.75%
4 | C[n+]1ccccc1-c1ccc[n+](CCCC[n+]2cccc(-c3cccc[n+]3C)c2)c1 | -8.5% | -1.8% | -7.5% | -25.6% | -8.65% | 20%
5 | CCn1/c(=N\N=O)sc2ccccc21 | -4.1% | 6.05% | -4.2% | -23.9% | -35.3% | 3.6%
6 | Cc1cc(N(CCCl)CCCl)ccc1C=Nc1ccc(F)cc1[N+](=O)[O-] | 4.3% | 3.1% | 2.65% | 1.65% | -8.45% | 18.7%
7 | [O-][N+]12CCCCC1C1CC(C2)C2CCCC(c3ccccc3)N2C1 (centres undefined) | 3.55% | -25.1% | -22.8% | -34.8% | -28% | -59.2%
8 | Cc1cccc2c(=O)c([Se]c3coc4c(C)cccc4c3=O)coc12 | -12.4% | -15.2% | -48.2% | -5.8% | -13.2% | -30.1%
9 | N#CC(c1ccccc1)c1ccccc1 | -12.9% | 9.35% | -4.55% | -17.6% | 20.6% | 31.3%
10 | CC(C)OP(=O)(OC(C)C)C(C(F)(F)F)C(F)(F)F | -3.65% | 9.65% | 19% | 45.9% | 10.6% | -23.1%
11 | O=P(O)(O)c1ccccc1.[Zn+2] | 13.9% | 16.4% | -0.45% | -14% | 18.1% | 24.2%
12 | CCC[CH2][Sn]([CH2]C)([CH2]C)[CH2]C | 40.4% | 17.8% | 35.7% | 15.8% | 20.9% | 31.3%
13 | Br[CH](Br)[Hg][c]1ccccc1 | 99.2% (active) | 99.5% (active) | 94.3% (active) | 99.2% (active) | 99.2% (active) | 99.2% (active)
14 | CCC[CH2][Sn]([Br])([CH2]CCC)[CH2]CCC | 91.2% (active) | 97.8% (active) | 95.8% (active) | 96% (active) | 89.4% (active) | 97.3% (active)
15 | O=[P+](O)C(O)c1ccccc1 (centres undefined) | -20.6% | -27.9% | -14.1% | 4.9% | -10.8% | -7.7%
16 | O.O.[NH-]C1CCCCC1[NH-].[Pt+2] (centres undefined) | 19.6% | 33.6% | 6.25% | -5.95% | 3.05% | 44.2%
17 | CCCCOP(=O)(/C=C/c1ccccc1)OCCCC | 86.3% (active) | 77.9% (active) | 80.2% (active) | 24.7% | 74.2% (active) | 80.8% (active)
18 | CC1=CC23C(COC(=O)C24CO4)C(C(=O)O)=CC3C1C (centres undefined) (tested in a mixture with another compound) | 38% | 29% | 34.5% | 33.4% | 17.9% | 30.4%
19 | COc1ccc(CC2c3cc(OC)c(OC)cc3CCN2C)cc1OC (centres undefined) | -3.6% and -11.2% | -5.2% and -18.4% | -8.1% and -8.4% | -5% and 13.1% | 12.7% and -3.45% | 8.4% and 1.7%

From PubChem BioAssay (NCI)
